Measurements as given in PubChem BioAssay (NCATS).
Several values for one entry are separate records, joined by “and”; a condition that tells them apart may be missing. Identical values can stand only once. Results filed as inconclusive are left out. Values without a mark were called inactive. Activity calls are given as the source filed them. Calls follow the shape of the dose curve; as a rule, active = well fitted inhibition curve with a large enough effect; inconclusive = small, poorly fitted or top-dose-only effect; inactive = flat fitted curve, though single readings scatter.

test system: CRL-7250; assay: Cytotoxic Profiling of Annotated Libraries Using Quantitative High-Throughput Screening (AID 1296008); conditions: Five cell lines viability, CellTiter-Glo ATP luminescence, 48-72 h; max response: active compounds read low; also: nearly all actives have a fitted effect of over 60% in size
In short: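 Cells exposed to compounds for 48 or 72 hr at 37 degrees Celsius. Viability read as ATP-coupled luminescence with CellTiter-Glo after 10 min at room temperature.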
% is scaled to controls: 0 for no effect and ±100 for the full control effect; potency is read from the fitted curve at half-maximal effect.

Structure (SMILES)	Potency	max response	outcome
C[C@@H](Oc1cc(-c2cnn(C3CCNCC3)c2)cnc1N)c1c(Cl)ccc(F)c1Cl	11.8 µM (active) and 20.6 µM (active) and 23.1 µM (active)	–	–
COc1cc(Nc2ncc(F)c(Nc3ccc4c(n3)N(COP(=O)(O)O)C(=O)C(C)(C)O4)n2)cc(OC)c1OC	1.48 µM (active) and 3.66 µM (active)	–	–
Cc1[nH]nc2ccc(-c3cncc(OC[C@@H](N)Cc4ccccc4)c3)cc12	2.64 µM (active) and 5.8 µM (active)	–	–
CC(=O)SC[C@@H](C)C(=O)N1CCC[C@H]1C(=O)N[C@@H](Cc1ccccc1)C(=O)O	–	1.31%	–
CCN1CCN(CC(=O)Nc2ccc(-c3cccc4c(=O)cc(N5CCOCC5)oc34)c3sc4ccccc4c23)CC1	2.35 µM (active)	–	–
Cn1c(=O)n(-c2ccc(C(C)(C)C#N)cc2)c2c3cc(-c4cnc5ccccc5c4)ccc3ncc21	259 nM (active) and 235 nM (active)	–	–
NC(=O)c1cccc2cn(-c3ccc([C@@H]4CCCNC4)cc3)nc12	–	-21.5% and 4.62%	–
CCCCCN(CCC12CC3CC(CC(C3)C1)C2)C(=O)NCCCc1ccncc1	–	-19%	–
COc1cc(C(C)C)c2c(c1)S(=O)(=O)N(COc1cc(=O)n3cccc(OCCN4CCCCC4)c3n1)C2=O	–	-9.13%	–
Cc1cc(N2CCOCC2)cc2[nH]c(-c3c(NC[C@@H](O)c4cccc(Cl)c4)cc[nH]c3=O)nc12	11.8 µM (active)	–	–
C[C@@]12O[C@@H](C[C@]1(O)CO)n1c3ccccc3c3c4c(c5c6ccccc6n2c5c31)CNC4=O	0.0833 µM (active)	–	–
CNC(=O)c1ccccc1Nc1nc(Nc2ccc(N3CCOCC3)cc2OC)ncc1Cl	7.43 µM (active) and 4.11 µM (active)	–	–
CCN(CC)CCNC(=O)c1ccc2nc(-c3ccccc3)c(-c3ccc(CN4CCC(n5c(=O)[nH]c6ccccc65)CC4)cc3)nc2c1	9.35 µM (active)	–	–
CN1CCC(CNc2ccc3ncc(-c4cccc(OC(F)(F)F)c4)n3n2)CC1	4.69 µM (active)	–	–
CC(=O)Nc1nc(C)c(-c2ccc(Cl)c(S(=O)(=O)NCCO)c2)s1	1.66 µM (active) and 13 µM (active)	–	–
C[C@]12CC[C@H](O)CC1=CCC1C2CC[C@]2(C)C(n3cnc4ccccc43)=CCC12 (some centres undefined)	–	-7.08%	–
O=C(C=Cc1cccc(S(=O)(=O)Nc2ccccc2)c1)NO	21.5 µM (active)	–	–

Structure (SMILES)	Potency	max response	outcome
CC(C)(C)c1cc(NC(=O)Nc2ccc(-c3cn4c(n3)sc3cc(OCCN5CCOCC5)ccc34)cc2)no1	–	-10.2% and -19.2%	–
CN(C)CCCN=c1c2ccccc2n(C)c2[nH]c(=O)n(C)c(=O)c12	11.8 µM (active)	–	–
OCc1ccc(-c2ccc(-c3ccc(CO)s3)o2)s1	–	-8.37%	–
Nc1nc(Nc2ccc(S(N)(=O)=O)cc2)nn1C(=O)c1c(F)cccc1F	18.7 µM (active)	–	–
CN(C)Cc1c(C(=O)NCCOc2ccc(C(=O)NO)cc2)oc2ccccc12	4.69 µM (active) and 4.61 µM (active)	–	–
CNc1nccc(-c2cccnc2Oc2cc(C(=O)Nc3cccc(C(F)(F)F)c3)ccc2C)n1	7.31 µM (active)	–	–
NCC(=O)Nc1ccc(-n2nc(C(F)(F)F)cc2-c2ccc3c(ccc4ccccc43)c2)cc1	–	-6.6%	–
C#Cc1cccc(Nc2ncnc3cc(OC)c(OCCCCCCC(=O)NO)cc23)c1	4.69 µM (active)	–	–
CC(=O)OCCN1C(=O)c2c(C)nc3ccc(S(=O)(=O)N4CCOCC4)cc3c2C1=O	–	-12.8%	–
COc1cccc2c(NCc3ccccc3)nc(-n3c(N)nc4ccccc43)nc12	8.33 µM (active)	–	–
Cc1cc(C(=O)N2CCN(c3cccc(Cl)c3)CC2)n(-c2ccccc2)n1	4.69 µM (active) and 5.8 µM (active)	–	–
Clc1ccc2ncc(-c3cccc(NC4CNC4)n3)n2c1	–	–	inactive
COc1cccc2nc(-c3cccs3)nc(NN3C(=O)C=C(C)C3=O)c12	2.09 µM (active) and 6.51 µM (active)	–	–
Nc1ccccc1NC(=O)c1ccc(CNC(=O)OCc2cccnc2)cc1	9.2 µM (active)	–	–
CC(=O)OCC(=O)[C@@]1(O)[C@H](C)C[C@H]2[C@@H]3C=C(C)C4=Cc5c(cnn5-c5ccccc5)C[C@]4(C)[C@@H]3[C@@H](O)C[C@@]21C	20.9 µM (active)	–	–
CC(C)C[C@H](NC(=O)CNC(=O)c1cc(Cl)ccc1Cl)B(O)O	1.48 µM (active)	–	–
CC[C@@H]1C(=O)N(C)c2cnc(Nc3ccc(C(=O)NC4CCC(N5CCN(CC6CC6)CC5)CC4)cc3OC)nc2N1C(C)C (some centres undefined)	332 nM (active) and 14.6 µM (active)	–	–
